PubChem BioAssay AID1159580 (chemical genetic matrix, 2015)
Screen size: about 5,500 compounds; about 2,000 (36%) were called active. About 18% were inconclusive and are not listed. Cut-off read from the data, not from the text of the source: active = normalized growth mostly below about 0.91 (no sharp cut-off); inconclusive = no clear call, values can overlap the other calls; inactive = mostly above about 0.92. Some of the results follow.

Test: chemical genetic growth profiling, strain panel (AID 1159580);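 note: tested at 20 µM; growth read once vehicle control cultures reached saturation at 30 °C; 1 = growth at the plate median or of vehicle wells; lower values mean less growth of the strain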
Settings: growth OD

Measured: normalized growth

CO[C@@]1(NC(=O)CSCC#N)C(=O)N2C(C(=O)O)=C(CSc3nnnn3C)CSC21 (some centres not stated)
inactive: S. cerevisiae deletion strains, locus YJR075W, strain HOC1, active compounds read low 1.01 | S. cerevisiae deletion strains, locus YKL009W, strain mrt4, active compounds read low 1.04 | S. cerevisiae deletion strains, locus YKL068W, active compounds read low 1.02 | S. cerevisiae deletion strains, locus YKL085W, strain MDH1 (second series), active compounds read low 1.03 | S. cerevisiae deletion strains, locus YKL085W, strain MDH1, active compounds read low 1.03 | S. cerevisiae deletion strains, locus YKL160W, strain elf1, active compounds read low 0.959 | S. cerevisiae deletion strains, locus YKL190W, strain CNB1, active compounds read low 0.995 | S. cerevisiae deletion strains, locus YKR001C, strain vps1, active compounds read low 1.04 | S. cerevisiae deletion strains, locus YKR026C, strain gcn3, active compounds read low 0.996 | S. cerevisiae deletion strains, locus YKR091W, strain srl3, active compounds read low 0.982 | S. cerevisiae deletion strains, locus YLL001W, strain dnm1, active compounds read low 0.96 | S. cerevisiae deletion strains, locus YLL026W, active compounds read low 0.986 | S. cerevisiae deletion strains, locus YLL041C, strain sdh2, active compounds read low 0.978 | S. cerevisiae deletion strains, locus YLR027C, strain aat2, active compounds read low 0.99 | S. cerevisiae deletion strains, locus YLR039C, strain RIC1, active compounds read low 1.07 | S. cerevisiae deletion strains, locus YLR058C, strain SHM2, active compounds read low 1.01 | S. cerevisiae deletion strains, locus YLR102C, strain apc9, active compounds read low 1.04 | S. cerevisiae deletion strains, locus YLR113W, strain HOG1, active compounds read low 0.96 | S. cerevisiae deletion strains, locus YLR221C, strain rsa3, active compounds read low 0.98 | S. cerevisiae deletion strains, locus YLR258W, strain gsy2, active compounds read low 0.98 | S. cerevisiae deletion strains, locus YLR262C, strain YPT6 (second series), active compounds read low 0.981 | S. cerevisiae deletion strains, locus YLR262C, strain YPT6, active compounds read low 1.09 | S. cerevisiae deletion strains, locus YLR268W, strain sec22, active compounds read low 1.02 | S. cerevisiae deletion strains, locus YLR320W, strain mms22, active compounds read low 0.953 | S. cerevisiae deletion strains, locus YLR330W, strain CHS5, active compounds read low 1.01 | S. cerevisiae deletion strains, locus YLR342W, strain FKS1 (second series), active compounds read low 1.01 | S. cerevisiae deletion strains, locus YLR342W, strain FKS1, active compounds read low 0.967 | S. cerevisiae deletion strains, locus YLR357W, strain rsc2, active compounds read low 0.915 | S. cerevisiae deletion strains, locus YLR370C, strain arc18, active compounds read low 0.984 | S. cerevisiae deletion strains, locus YLR371W, strain rom2, active compounds read low 1.04 | S. cerevisiae deletion strains, locus YLR384C, strain iki3, active compounds read low 1 | S. cerevisiae deletion strains, locus YLR418C, strain cdc73, active compounds read low 1.04 | S. cerevisiae deletion strains, locus YML016C, strain PPZ1, active compounds read low 1.01 | S. cerevisiae deletion strains, locus YML032C, strain rad52, active compounds read low 1.05 | S. cerevisiae deletion strains, locus YML120C, strain ndi1, active compounds read low 0.988 | S. cerevisiae deletion strains, locus YML124C, strain tub3, active compounds read low 1.02 | S. cerevisiae deletion strains, locus YMR058W, strain fet3, active compounds read low 1.01 | S. cerevisiae deletion strains, locus YMR078C, strain ctf18, active compounds read low 1.03 | S. cerevisiae deletion strains, locus YMR125W, strain sto1, active compounds read low 1.01 | S. cerevisiae deletion strains, locus YMR129W, active compounds read low 0.995 | S. cerevisiae deletion strains, locus YMR205C, strain PFK2, active compounds read low 0.965 | S. cerevisiae deletion strains, locus YMR223W, strain ubp8, active compounds read low 1.04 | S. cerevisiae deletion strains, locus YMR231W, strain pep5, active compounds read low 0.985 | S. cerevisiae deletion strains, locus YMR263W, strain SAP30, active compounds read low 1.01 | S. cerevisiae deletion strains, locus YMR307W, strain GAS1, active compounds read low 1.05 | S. cerevisiae deletion strains, locus YNL067W, strain RPL9B, active compounds read low 1.01 | S. cerevisiae deletion strains, locus YNL071W, strain lat1, active compounds read low 0.991 | S. cerevisiae deletion strains, locus YNL128W, strain TEP1, active compounds read low 1.02 | S. cerevisiae deletion strains, locus YNL153C, strain GIM3, active compounds read low 1.01 | S. cerevisiae deletion strains, locus YNL183C, strain NPR1, active compounds read low 0.926 | S. cerevisiae deletion strains, locus YNL209W, strain ssb2, active compounds read low 0.988 | S. cerevisiae deletion strains, locus YNL233W, strain BNI4, active compounds read low 1.02 | S. cerevisiae deletion strains, locus YNL248C, strain rpa49, active compounds read low 0.973 | S. cerevisiae deletion strains, locus YNL250W, strain rad50, active compounds read low 1.05 | S. cerevisiae deletion strains, locus YNL271C, strain bni1, active compounds read low 1.04 | S. cerevisiae deletion strains, locus YNL298W, strain CLA4, active compounds read low 1.04 | S. cerevisiae deletion strains, locus YNL307C, strain MCK1, active compounds read low 1.04 | S. cerevisiae deletion strains, locus YNL322C, strain KRE1 (second series), active compounds read low 0.959 | S. cerevisiae deletion strains, locus YNL322C, strain KRE1, active compounds read low 1.02 | S. cerevisiae deletion strains, locus YNR049C, strain mso1, active compounds read low 0.975 | S. cerevisiae deletion strains, locus YNR052C, strain pop2, active compounds read low 1.05 | S. cerevisiae deletion strains, locus YOL006C, strain TOP1, active compounds read low 1.03 | S. cerevisiae deletion strains, locus YOL012C, strain htz1 1.23 | S. cerevisiae deletion strains, locus YOL147C, strain pex11, active compounds read low 1.03 | S. cerevisiae deletion strains, locus YOR001W, strain rrp6, active compounds read low 1.01 | S. cerevisiae deletion strains, locus YOR061W, strain CKA2, active compounds read low 1.01 | S. cerevisiae deletion strains, locus YOR069W, strain VPS5, active compounds read low 1.01 | S. cerevisiae deletion strains, locus YOR070C, strain gyp1, active compounds read low 0.989 | S. cerevisiae deletion strains, locus YOR080W, strain dia2, active compounds read low 0.997 | S. cerevisiae deletion strains, locus YOR083W, strain WHI5, active compounds read low 0.913 | S. cerevisiae deletion strains, locus YOR106W, strain vam3, active compounds read low 0.968 | S. cerevisiae deletion strains, locus YOR136W, strain idh2, active compounds read low 1.04 | S. cerevisiae deletion strains, locus YOR144C, strain elg1, active compounds read low 1.02 | S. cerevisiae deletion strains, locus YOR184W, strain ser1, active compounds read low 1.05 | S. cerevisiae deletion strains, locus YOR231W, strain MKK1, active compounds read low 0.976 | S. cerevisiae deletion strains, locus YOR265W, strain rbl2, active compounds read low 0.974 | S. cerevisiae deletion strains, locus YOR270C, strain vph1, active compounds read low 0.993 | S. cerevisiae deletion strains, locus YOR290C, strain snf2, active compounds read low 0.966 | S. cerevisiae deletion strains, locus YOR316C, strain cot1, active compounds read low 1.03 | S. cerevisiae deletion strains, locus YPL051W, strain arl3, active compounds read low 0.98 | S. cerevisiae deletion strains, locus YPL055C, strain LGE1, active compounds read low 1.05 | S. cerevisiae deletion strains, locus YPL078C, strain atp4, active compounds read low 0.98 | S. cerevisiae deletion strains, locus YPL106C, strain sse1, active compounds read low 0.948 | S. cerevisiae deletion strains, locus YPL240C, strain hsp82, active compounds read low 0.997 | S. cerevisiae deletion strains, locus YPL241C, strain CIN2, active compounds read low 1.01 | S. cerevisiae deletion strains, locus YPL256C, strain CLN2, active compounds read low 1 | S. cerevisiae deletion strains, locus YPR119W, strain clb2, active compounds read low 1.04 | S. cerevisiae deletion strains, locus YPR141C, strain kar3, active compounds read low 1.05 | S. cerevisiae deletion strains, locus YPR163C, strain tif3, active compounds read low 1.03 | S. cerevisiae deletion strains, locus YPR167C, strain met16, active compounds read low 1.04 | S. cerevisiae deletion strains, strain wtn01, active compounds read low 1.02 | S. cerevisiae strains, strain wild type, active compounds read low 1.01
